# Test results as given in PubChem BioAssay (NCI).
# About 83,000 compounds went through this panel and 20% of them were active in at least one assay; those are over-represented in the sample as a whole.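 Activity criterion: percent growth below 10, measured after cells in 96-well plates were exposed to a single compound concentration for 48 hours.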 Activity calls are given as the source filed them.
# Test system: HCT-116 colon
# Experiment: NCI-60 one-dose screen, 48 h (100 = growth as untreated, 0 = no growth, -100 = all killed)
# Conditions: 10 µM unless noted
row,SMILES,growth
1,O=C1C=CC(=O)N1c1cccc(Cl)c1,89.7% (inactive)
2,O=C(O)c1ccc2c(c1)C(=O)N(Cc1ccccc1)C2=O,96.8% (inactive)
3,O=C(Cc1ccccc1)NNc1nc(Cl)nc(N2CCN(C(c3ccccc3)c3ccccc3)CC2)n1,80% (inactive)
4,O=C(/C=C/c1c(-c2ccc(Cl)cc2)nn(-c2ccccc2)c1C(F)(F)F)c1ccc(Cl)cc1,63.4% (inactive)
5,O=C1Nc2ccccc2/C1=C\c1c(-c2ccc(F)cc2)nc2ccccn12,64.2% (inactive)
6,COc1cc(C2C3=C(COC3=O)N(CCO)c3cc4c(cc32)CCC4)cc(OC)c1OC (stereo not given),-35.3% (active)
7,CC(c1ccccc1)C(C(=O)c1ccccc1)c1ccccc1 (stereo not given),74.5% (inactive)
8,C#Cc1cccc(NC(=O)Nc2cccc(NC(=O)CCl)c2)c1,2.24% [8.25 µM] (active)
9,Cc1nc2sccn2c1-c1cn2ccsc2n1,88.3% (inactive)
10,C=CCn1c(-c2ccc(-c3nc4ccc(C)cc4[nH]3)cc2)n[nH]c1=S,106% (inactive)
11,COc1cc(CC(=O)n2ncc3ccc(N)cc32)cc(OC)c1OC,97.3% (inactive)
12,COC(=O)C(CC=O)C(=O)C(=O)Nc1cccc(C(F)(F)F)c1 (stereo not given),90.1% (inactive)
13,Cc1cc2c(c(C)c1Cl)C(=O)/C(=C/c1ccc(O)c(O)c1)O2,112% (inactive)
14,O=C1/C=C/[C@@H](O)[C@@H]2C[C@@H](O)C[C@H]2/C=C/CCC[C@H](CCc2cccc3ccccc23)O1,-63.9% (active)
15,COc1cc2c(cc1OC)C(=O)/C(=C/c1cc(C)c(O)c(C)c1)S2,23.1% (inactive)
16,Cc1ccc(-n2c3c(c(-c4ccccc4)c2-c2ccccc2)C2=NCCN2C=N3)cc1,76.5% (inactive)
17,NS(=O)(=O)c1ccc(CCn2c(SCC(=O)c3ccc(Cl)cc3)nc3ccccc3c2=O)cc1,97% (inactive)
18,COc1cc(NC(=O)CSc2nc3ccc(C)cc3c(=O)n2Cc2ccccc2)cc(OC)c1OC,43.4% (inactive)
19,CN1[C@@H]2CC[C@H]1/C(=C\c1ccccc1)C(=O)/C2=C/c1ccccc1,11.9% (inactive)
20,Cc1ccc(C(=O)/C(=C/c2ccc([N+](=O)[O-])cc2)SCc2ccc(Cl)cc2)cc1,-59.9% (active)
21,CSc1nc2sc3cccc(Cl)c3n2c(=N)c1C#N,101% (inactive)
22,Cc1c2cc[nH]c(=O)c2c(C)c2c1[nH]c1cc(OCCN3CCN(C)CC3)ccc12,7.2% (active)

# Test system: HCC-2998 colon
# Experiment: as above
# Conditions: 10 µM unless noted
row,SMILES,growth
1,CC1(C)NCCC[C@]2(C)[C@H]3CC[C@@H]4[C@H]5[C@H](C(=O)/C=C/c6ccco6)CC[C@]5(CO)CC[C@@]4(C)[C@]3(C)CC[C@@H]12,91.4% (inactive)
2,CCCCCCNC(=O)Oc1ccc(/C(=C(\C)c2ccccc2)c2ccc(OCCCN(C)C)cc2)cc1,86.7% (inactive)
3,Cc1ccc(-n2nc3c(c(C#N)c2=O)CC(c2ccccc2[N+](=O)[O-])C([N+](=O)[O-])=C3O)cc1 (stereo not given),116% (inactive)
4,NC(=NCCCOc1ccc(F)cc1)Nc1ccc(Cl)cc1,40.8% (inactive)
5,Cc1cc(Cl)nc(N(CCNc2ccnc3cc(Cl)ccc23)Cc2ccccn2)n1,85.7% (inactive)
6,COc1ccc(-c2cnc3c(-c4cccc5cnccc45)cnn3c2)cc1,99.1% (inactive)
7,CCOC(=O)c1cc(C#N)n2ccc3ccccc3c12,106% (inactive)
8,N#CC(C(=O)/C(=N/NC(=O)c1ccccc1O)C(C#N)c1ccccc1)c1ccccc1 (stereo not given),85.9% (inactive)
9,N#C/C(=C\c1cccc(C#N)c1)c1ccccc1,93.1% (inactive)
10,Cc1nc2ccc(Cl)cn2c1-c1nnc(SCc2ccc([N+](=O)[O-])cc2)o1,83.5% (inactive)
11,COc1ccc2nc(-c3ccc(-c4noc(-c5cc(OC)c(OC)c(OC)c5)n4)cc3)[nH]c2c1,111% (inactive)
12,O=C1C=CC(=O)N1c1cccc(Cl)c1,104% (inactive)
13,O=C(Cc1ccccc1)NNc1nc(Cl)nc(N2CCN(C(c3ccccc3)c3ccccc3)CC2)n1,73.6% (inactive)
14,O=C(/C=C/c1c(-c2ccc(Cl)cc2)nn(-c2ccccc2)c1C(F)(F)F)c1ccc(Cl)cc1,103% (inactive)
15,O=C1Nc2ccccc2/C1=C\c1c(-c2ccc(F)cc2)nc2ccccn12,130% (inactive)
16,COc1cc(C2C3=C(COC3=O)N(CCO)c3cc4c(cc32)CCC4)cc(OC)c1OC (stereo not given),-32.4% (active)
17,CC(c1ccccc1)C(C(=O)c1ccccc1)c1ccccc1 (stereo not given),93.4% (inactive)

row,SMILES,growth
1,C#Cc1cccc(NC(=O)Nc2cccc(NC(=O)CCl)c2)c1,93.6% [8.25 µM] (inactive)
2,COc1cc(-c2cc(-c3ccc(N(C)C)cc3)nc(N3CCOCC3)c2C#N)cc(OC)c1OC,19.8% (inactive)
3,Cc1nc2sccn2c1-c1cn2ccsc2n1,50.2% (inactive)
4,C=CCn1c(-c2ccc(-c3nc4ccc(C)cc4[nH]3)cc2)n[nH]c1=S,108% (inactive)
5,COC(=O)C(CC=O)C(=O)C(=O)Nc1cccc(C(F)(F)F)c1 (stereo not given),97% (inactive)
6,CCNc1nc2ccc(Nc3ccnc4cc(Cl)ccc34)cc2[nH]1,84.1% (inactive)
7,Cc1cc2c(c(C)c1Cl)C(=O)/C(=C/c1ccc(O)c(O)c1)O2,112% (inactive)
8,O=C1/C=C/[C@@H](O)[C@@H]2C[C@@H](O)C[C@H]2/C=C/CCC[C@H](CCc2cccc3ccccc23)O1,3.84% (active)
9,COc1cc2c(cc1OC)C(=O)/C(=C/c1cc(C)c(O)c(C)c1)S2,60.4% (inactive)
10,Cc1ccc(-n2c3c(c(-c4ccccc4)c2-c2ccccc2)C2=NCCN2C=N3)cc1,108% (inactive)
11,NS(=O)(=O)c1ccc(CCn2c(SCC(=O)c3ccc(Cl)cc3)nc3ccccc3c2=O)cc1,87.7% (inactive)
12,COc1cc(NC(=O)CSc2nc3ccc(C)cc3c(=O)n2Cc2ccccc2)cc(OC)c1OC,76% (inactive)
13,CN1[C@@H]2CC[C@H]1/C(=C\c1ccccc1)C(=O)/C2=C/c1ccccc1,63.3% (inactive)
14,Cc1ccc(C(=O)/C(=C/c2ccc([N+](=O)[O-])cc2)SCc2ccc(Cl)cc2)cc1,78.6% (inactive)
15,CSc1nc2sc3cccc(Cl)c3n2c(=N)c1C#N,106% (inactive)
16,Cc1c2cc[nH]c(=O)c2c(C)c2c1[nH]c1cc(OCCN3CCN(C)CC3)ccc12,35% (inactive)
